The values that follow come from ChEMBL document CHEMBL1961873, “Compounds: GSK PKIS; Assays: Nanosyn kinase panel” (2012).

Assay [1] has as its target Serine/threonine-protein kinase MRCK alpha (Homo sapiens) (UniProt Q5VT25). To be noted: at 0.1 µM.
For assay [2] the target is unchanged. The conditions noted are these: at 1 µM.
The target of assay [3] is Serine/threonine-protein kinase MRCK beta (Homo sapiens) (UniProt Q9Y5S2). To be noted: at 0.1 µM.
Assay [4] has the same target. The conditions noted are these: at 1 µM.
Assay [5] addresses Ribosomal protein S6 kinase alpha-5 (Homo sapiens) (UniProt O75582). The conditions noted are these: at 0.1 µM.
Assay [6] has the same target. The conditions noted are these: at 1 µM.
For assay [7], the target named is Ribosomal protein S6 kinase alpha-4 (Homo sapiens) (UniProt O75676). To be noted: at 0.1 µM.
The target is the same in assay [8]. The conditions noted are these: at 1 µM.
For assay [9], the target named is Ribosomal protein S6 kinase beta-1 (Homo sapiens) (UniProt P23443). To be noted: at 0.1 µM.
Sequence of Ribosomal protein S6 kinase beta-1 (Homo sapiens) (P23443 whole entry, looked up): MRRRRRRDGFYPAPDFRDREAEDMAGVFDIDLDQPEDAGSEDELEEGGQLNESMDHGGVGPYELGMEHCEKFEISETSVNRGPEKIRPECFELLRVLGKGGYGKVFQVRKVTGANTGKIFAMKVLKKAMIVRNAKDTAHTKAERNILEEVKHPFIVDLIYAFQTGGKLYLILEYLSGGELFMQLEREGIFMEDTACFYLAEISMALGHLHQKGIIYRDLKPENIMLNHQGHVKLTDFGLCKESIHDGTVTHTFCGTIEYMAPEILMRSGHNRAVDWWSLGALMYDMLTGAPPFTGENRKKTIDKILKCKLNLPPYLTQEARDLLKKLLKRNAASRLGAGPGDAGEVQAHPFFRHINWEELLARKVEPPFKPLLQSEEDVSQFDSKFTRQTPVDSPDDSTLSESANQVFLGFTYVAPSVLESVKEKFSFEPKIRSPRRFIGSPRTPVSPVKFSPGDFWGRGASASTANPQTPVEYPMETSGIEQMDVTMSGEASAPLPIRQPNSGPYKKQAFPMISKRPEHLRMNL
Assay [10] shares this target. To be noted: at 1 µM.

Sequence of Serine/threonine-protein kinase MRCK alpha (Homo sapiens) (Q5VT25 whole entry): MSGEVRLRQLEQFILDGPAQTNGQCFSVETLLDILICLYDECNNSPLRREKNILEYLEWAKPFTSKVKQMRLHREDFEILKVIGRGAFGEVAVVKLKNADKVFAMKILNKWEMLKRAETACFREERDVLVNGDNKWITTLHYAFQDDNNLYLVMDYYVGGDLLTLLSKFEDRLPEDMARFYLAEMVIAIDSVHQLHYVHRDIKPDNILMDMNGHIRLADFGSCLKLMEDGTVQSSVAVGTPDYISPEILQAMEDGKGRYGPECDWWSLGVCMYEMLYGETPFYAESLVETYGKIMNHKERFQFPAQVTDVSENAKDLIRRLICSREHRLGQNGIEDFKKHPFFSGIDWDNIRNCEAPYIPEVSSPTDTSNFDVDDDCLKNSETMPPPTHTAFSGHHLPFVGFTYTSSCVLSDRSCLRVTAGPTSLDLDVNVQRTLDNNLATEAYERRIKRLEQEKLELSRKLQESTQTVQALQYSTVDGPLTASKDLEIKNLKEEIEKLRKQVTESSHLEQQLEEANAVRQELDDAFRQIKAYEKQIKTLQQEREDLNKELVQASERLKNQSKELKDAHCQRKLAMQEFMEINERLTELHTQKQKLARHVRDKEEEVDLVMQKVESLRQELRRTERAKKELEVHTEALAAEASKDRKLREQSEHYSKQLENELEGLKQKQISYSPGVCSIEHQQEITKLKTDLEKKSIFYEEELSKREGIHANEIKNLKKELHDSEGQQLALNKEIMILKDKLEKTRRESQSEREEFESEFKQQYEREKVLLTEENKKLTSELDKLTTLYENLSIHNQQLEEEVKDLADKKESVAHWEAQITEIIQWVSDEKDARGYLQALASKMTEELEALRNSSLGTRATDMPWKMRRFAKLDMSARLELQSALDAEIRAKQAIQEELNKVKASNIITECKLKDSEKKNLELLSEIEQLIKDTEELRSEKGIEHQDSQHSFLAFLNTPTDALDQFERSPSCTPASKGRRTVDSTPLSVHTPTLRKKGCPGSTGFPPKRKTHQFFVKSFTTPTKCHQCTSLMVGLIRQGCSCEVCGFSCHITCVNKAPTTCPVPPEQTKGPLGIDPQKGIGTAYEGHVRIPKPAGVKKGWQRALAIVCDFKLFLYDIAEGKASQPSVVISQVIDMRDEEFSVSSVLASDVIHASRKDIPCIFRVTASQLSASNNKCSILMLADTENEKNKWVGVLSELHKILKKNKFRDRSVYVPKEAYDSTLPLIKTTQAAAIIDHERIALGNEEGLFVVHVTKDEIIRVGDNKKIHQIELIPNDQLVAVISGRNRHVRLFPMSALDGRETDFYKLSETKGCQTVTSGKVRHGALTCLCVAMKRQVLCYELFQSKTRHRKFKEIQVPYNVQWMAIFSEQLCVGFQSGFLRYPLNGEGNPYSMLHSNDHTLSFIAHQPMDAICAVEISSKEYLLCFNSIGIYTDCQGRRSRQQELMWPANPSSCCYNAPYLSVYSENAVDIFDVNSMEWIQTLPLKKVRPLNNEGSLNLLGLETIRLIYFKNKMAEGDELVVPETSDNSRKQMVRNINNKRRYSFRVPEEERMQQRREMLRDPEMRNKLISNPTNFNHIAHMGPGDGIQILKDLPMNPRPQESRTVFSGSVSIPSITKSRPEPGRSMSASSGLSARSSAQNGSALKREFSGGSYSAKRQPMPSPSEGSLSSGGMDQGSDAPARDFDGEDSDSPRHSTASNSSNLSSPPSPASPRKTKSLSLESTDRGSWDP
Sequence of Ribosomal protein S6 kinase alpha-5 (Homo sapiens) (O75582 whole entry, looked up): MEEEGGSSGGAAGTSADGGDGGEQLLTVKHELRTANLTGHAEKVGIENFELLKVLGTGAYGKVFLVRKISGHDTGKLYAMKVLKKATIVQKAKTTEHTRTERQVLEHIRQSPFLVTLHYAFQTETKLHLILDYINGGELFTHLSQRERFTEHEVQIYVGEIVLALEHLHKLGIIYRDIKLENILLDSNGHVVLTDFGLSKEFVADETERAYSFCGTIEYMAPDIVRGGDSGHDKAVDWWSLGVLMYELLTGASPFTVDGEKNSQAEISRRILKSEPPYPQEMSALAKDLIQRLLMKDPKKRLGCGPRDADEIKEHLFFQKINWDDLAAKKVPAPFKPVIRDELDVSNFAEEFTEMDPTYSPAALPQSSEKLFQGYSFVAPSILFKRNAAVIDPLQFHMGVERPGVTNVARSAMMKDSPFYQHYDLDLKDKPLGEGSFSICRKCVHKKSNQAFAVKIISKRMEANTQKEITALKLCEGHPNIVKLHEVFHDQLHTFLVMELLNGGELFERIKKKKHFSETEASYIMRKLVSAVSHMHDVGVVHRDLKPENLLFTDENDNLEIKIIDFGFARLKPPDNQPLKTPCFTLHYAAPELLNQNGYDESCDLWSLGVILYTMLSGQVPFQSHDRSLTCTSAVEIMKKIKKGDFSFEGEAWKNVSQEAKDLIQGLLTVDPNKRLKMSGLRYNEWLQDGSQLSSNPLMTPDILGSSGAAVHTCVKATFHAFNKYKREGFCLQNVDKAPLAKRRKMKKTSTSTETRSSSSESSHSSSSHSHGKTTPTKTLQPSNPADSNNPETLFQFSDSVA
Sequence of Serine/threonine-protein kinase MRCK beta (Homo sapiens) (Q9Y5S2 whole entry): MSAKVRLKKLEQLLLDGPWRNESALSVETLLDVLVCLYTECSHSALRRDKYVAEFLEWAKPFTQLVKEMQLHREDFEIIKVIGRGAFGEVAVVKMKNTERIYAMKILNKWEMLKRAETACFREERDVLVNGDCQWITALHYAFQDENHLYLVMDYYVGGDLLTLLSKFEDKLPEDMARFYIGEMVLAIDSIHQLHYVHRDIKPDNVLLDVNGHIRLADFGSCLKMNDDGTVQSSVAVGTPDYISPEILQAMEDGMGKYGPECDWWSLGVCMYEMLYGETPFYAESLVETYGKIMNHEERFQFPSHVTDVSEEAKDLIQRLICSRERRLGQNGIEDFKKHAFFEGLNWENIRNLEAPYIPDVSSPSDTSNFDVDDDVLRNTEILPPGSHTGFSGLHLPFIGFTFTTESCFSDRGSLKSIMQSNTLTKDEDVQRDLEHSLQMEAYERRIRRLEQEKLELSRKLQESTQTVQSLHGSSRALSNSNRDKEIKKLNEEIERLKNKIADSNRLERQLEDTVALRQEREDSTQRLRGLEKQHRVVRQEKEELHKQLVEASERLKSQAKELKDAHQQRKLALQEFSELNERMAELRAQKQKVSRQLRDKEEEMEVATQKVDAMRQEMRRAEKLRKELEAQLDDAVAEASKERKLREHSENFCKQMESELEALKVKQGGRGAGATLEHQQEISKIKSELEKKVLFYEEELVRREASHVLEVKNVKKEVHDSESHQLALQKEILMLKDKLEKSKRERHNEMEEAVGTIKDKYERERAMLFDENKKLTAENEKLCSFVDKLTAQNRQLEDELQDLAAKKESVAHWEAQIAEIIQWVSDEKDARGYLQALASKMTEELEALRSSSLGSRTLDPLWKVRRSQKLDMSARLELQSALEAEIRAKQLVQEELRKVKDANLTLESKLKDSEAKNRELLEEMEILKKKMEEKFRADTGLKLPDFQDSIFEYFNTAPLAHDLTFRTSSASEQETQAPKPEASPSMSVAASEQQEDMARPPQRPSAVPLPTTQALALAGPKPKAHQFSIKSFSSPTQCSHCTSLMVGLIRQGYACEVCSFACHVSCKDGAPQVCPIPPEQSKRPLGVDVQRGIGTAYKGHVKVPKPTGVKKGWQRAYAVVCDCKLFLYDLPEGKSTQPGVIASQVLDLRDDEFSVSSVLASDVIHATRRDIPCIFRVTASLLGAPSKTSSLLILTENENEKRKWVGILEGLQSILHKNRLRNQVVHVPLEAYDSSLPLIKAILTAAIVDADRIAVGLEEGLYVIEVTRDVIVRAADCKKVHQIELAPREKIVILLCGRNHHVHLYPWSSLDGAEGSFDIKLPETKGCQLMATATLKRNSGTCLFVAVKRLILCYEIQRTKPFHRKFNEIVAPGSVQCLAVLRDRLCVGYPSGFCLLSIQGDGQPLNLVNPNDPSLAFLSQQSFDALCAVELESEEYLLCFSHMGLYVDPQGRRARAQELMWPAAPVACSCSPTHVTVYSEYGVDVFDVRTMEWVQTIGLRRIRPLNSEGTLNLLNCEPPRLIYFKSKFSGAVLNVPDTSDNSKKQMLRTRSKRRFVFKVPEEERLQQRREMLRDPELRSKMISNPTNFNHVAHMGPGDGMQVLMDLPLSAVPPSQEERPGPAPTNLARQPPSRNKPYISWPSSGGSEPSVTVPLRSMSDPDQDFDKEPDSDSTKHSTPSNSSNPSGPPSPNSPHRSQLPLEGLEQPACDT

The term inhibition denotes the drop in the measured response relative to a control, in per cent. Consider `COc1cccc(-n2ncc3c(N/N=C/c4ccc(C)cc4)ncnc32)c1`, for which the inhibition in assay [1] is 4.17%; in assay [2], 5.98%; in [3], 1.06%; in assay [4] it was 1.73%; in [5], -3.87%; in assay [6], -2.7%. Further, the inhibition in assay [7] is 3.45%; in assay [8] it was 5.55%; in [9] it was 2.62%; in assay [10], 3.95%.

As for `Cc1ccc(NC(=O)CC2CC2)cc1-c1ccc(C(=O)NCC2CC2)cc1`, the inhibition in [1] was -0.72%; in [2] it was 2.73%; in assay [3], -0.56%; in assay [4] it was 0.45%; in assay [5] it was 8.94%; in assay [6], 8.13%. The inhibition worked out at 2.17% in [7], 2.4% in assay [8], 1.73% in assay [9] and 2.46% in assay [10].

On to `CN(C)C(=O)O[C@H]1CN[C@H](C#Cc2cc3ncnc(Nc4ccc(OCc5cccc(F)c5)c(Cl)c4)c3s2)C1`, for which the inhibition in assay [1] is -0.3%; in [2], -0.73%; in assay [3], 0.58%; in assay [4] it was 2.77%; in assay [5], 2.4%; in [6], 4.95%. The inhibition in assay [7] came to 0.06%; in [8] it was 4.03%; in assay [9], 0.89%; in assay [10], 2.08%.

Take `C[C@@H](Oc1cc(-n2cnc3ccc(OC[C@@H](O)CO)cc32)sc1C(N)=O)c1ccccc1Cl`: the inhibition in assay [1] is -0.35%; in assay [2], 4.31%; in assay [3], 1.02%; in assay [4], 3.59%; in assay [5] it was -1.23%; in [6] it was -0.54%. Further, the inhibition in [7] was 0.35%; in assay [8] it was 1.7%; in assay [9], 0.75%; in assay [10], 1.5%.

In the case of `N#Cc1cccc(Nc2nccc(-c3cnn4ncccc34)n2)c1`, the inhibition in [1] is 0%; in [2] it was 2.93%; in assay [3] it was -1.54%; in assay [4] it was 1.01%; in assay [5] it was 3.66%; in assay [6], 8.54%. For the same compound, the inhibition in assay [7] was 2.1%; in [8], 8.46%; in [9], 0.58%; in [10], 3.59%.

On to `CS(=O)(=O)CCNCc1nc(-c2ccc3ncnc(Nc4ccc(OCc5cccc(C(F)(F)F)c5)cc4)c3c2)cs1`, for which the inhibition in assay [1] was 4.26%; in assay [2], 2.95%; in assay [3], -0.6%; in assay [4], 0.82%; in assay [5] it was 0.64%; in [6] it was 1.57%. Further, the inhibition in assay [7] is 1.54%; in assay [8] it was 2.66%; in assay [9], 1.22%; in assay [10], 1.83%.

In the case of `c1ccc(Cc2nc3ccc(Nc4ncnc5ccccc45)cc3[nH]2)cc1`, the inhibition is -0.57% in assay [1]; -0.25% in [2]; -0.96% in assay [3]; -0.17% in assay [4]; 2.76% in [5]; 4.26% in assay [6]. In addition, the inhibition is 0.49% in assay [7], 2.83% in assay [8], 0.76% in [9] and 2.79% in assay [10].

On to `CCn1c(-c2nonc2N)nc2c(C#CC(C)(C)O)nc(OCCNC)cc21`, for which the inhibition in assay [1] was 1.79%; in assay [2], 6.63%; in [3], -0.48%; in assay [4], 2.36%; in assay [5] it was 1.77%; in assay [6], 2.97%. Moreover, the inhibition came out at 3.16% in assay [7], 9.93% in [8], 3.31% in assay [9] and 10.1% in [10].

With `CN(C)c1cc2c(Nc3ccc4c(cnn4Cc4ccccc4)c3)ncnc2cn1`, the inhibition in assay [1] is -0.16%; in assay [2], 0.83%; in assay [3] it was 1.04%; in assay [4], 1.67%; in [5], 3.83%; in assay [6], 6.2%. Further, the inhibition in [7] was 2.42%; in assay [8], 6.24%; in assay [9], 2.01%; in assay [10] it was 3.88%.

Consider `CCCN1CCCC(c2ccc(Nc3nc(Nc4cc(F)ccc4C(N)=O)c4cc[nH]c4n3)c(OC)c2)C1` (stereo not given), for which the inhibition was found to be 1.76% in [1]; 17.9% in assay [2]; 1.55% in assay [3]; 13% in assay [4]; 4.88% in assay [5]; 5.31% in [6]. The inhibition stood at 1.64% in [7], 7.01% in assay [8], 1.93% in assay [9] and 4.24% in assay [10].

As for `COc1cc(Nc2nccc(-c3cnn4ncccc34)n2)cc(OC)c1`, the inhibition stood at 0.39% in [1]; 3.14% in assay [2]; 1.06% in assay [3]; 3.3% in assay [4]; 1.61% in assay [5]; 7.26% in assay [6]. Further, the inhibition in assay [7] was found to be 2.85%; in assay [8] it was 15.7%; in assay [9], 1.87%; in assay [10], 6.59%.

As to `Nc1ccc(C#Cc2cncnc2Nc2ccc(OCc3cccc(F)c3)c(Cl)c2)cc1`, the inhibition in assay [1] was -1.73%; in assay [2] it was 0.19%; in [3] it was 1.04%; in [4], 1.18%; in [5] it was 1.3%; in [6], -0.19%. In addition, the inhibition in assay [7] was found to be 1.93%; in [8], 3.14%; in assay [9], 0.9%; in [10], 0.85%.

Take `COc1cccc(-n2nc(C)c3c(N/N=C(\C)c4ccncc4)ncnc32)c1`: the inhibition was 1.87% in assay [1]; -2.42% in assay [2]; 0.02% in [3]; -0.47% in [4]; 0.18% in assay [5]; -0.52% in assay [6]. Besides, the inhibition is 0.44% in assay [7], 0.3% in assay [8], 0.29% in assay [9] and -0.38% in assay [10].

On to `CN(C)CCCn1c(-c2nonc2N)nc2cnccc21`, for which the inhibition came out at 1.89% in assay [1]; 16.4% in assay [2]; 4.34% in assay [3]; 22.6% in [4]; 8.29% in assay [5]; 28.7% in assay [6]. Further, the inhibition in [7] stood at 3.18%; in assay [8], 13.9%; in [9], 2.39%; in assay [10], 13.2%.

Regarding `CCOc1nccc2c1nc(-c1nonc1N)n2CC`, the inhibition in [1] is 2.25%; in assay [2] it was 5.56%; in assay [3], 1.28%; in assay [4] it was 2.92%; in [5] it was 13.2%; in [6], 45.4%. Moreover, the inhibition was found to be 6.75% in [7], 27.6% in [8], 13.4% in [9] and 56.5% in assay [10].

As for `O=S(=O)(CCOCc1ccc(-c2ccc3ncnc(Nc4ccc(OCc5cccc(F)c5)c(Cl)c4)c3c2)o1)c1ccccc1`, the inhibition was 0.06% in [1]; -0.21% in [2]; 0.42% in assay [3]; 1.18% in assay [4]; 0.65% in [5]; 0.85% in assay [6]. For the same compound, the inhibition was -0.78% in assay [7], 0.33% in assay [8], -1.35% in [9] and -0.16% in assay [10].

In the case of `COC(=O)c1ccc2c(c1)C(=Cc1cc(Br)c(O)c(Br)c1)C(=O)N2`, the inhibition in assay [1] was 5.51%; in [2], 5.34%; in assay [3] it was -0.51%; in [4], -0.15%; in assay [5] it was 7.14%; in assay [6] it was 12.2%. Also, the inhibition turned out to be 2.52% in assay [7], 6.18% in assay [8], 1.57% in [9] and 3.47% in assay [10].
